# Source: article PMC4336329 (PLoS ONE, 2015)
# The campaign covered roughly 310,000 compounds. About 14,000 (4.5%) showed an effect of 50% or more. The effect is printed as a negative number. Only a selection was taken, and strong results are over-represented in it overall.
# Biological target: human ether-à-go-go-related gene (hERG) potassium channel (human, UniProt Q12809)
# Test: primary screen, population patch clamp on CHO cells stably expressing hERG; higher = less effect of the substance
# 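Note: peak tail current of the secondary pulse compared with the same well before compound.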
# Sequence of human ether-à-go-go-related gene (hERG) potassium channel (Q12809 whole entry, looked up): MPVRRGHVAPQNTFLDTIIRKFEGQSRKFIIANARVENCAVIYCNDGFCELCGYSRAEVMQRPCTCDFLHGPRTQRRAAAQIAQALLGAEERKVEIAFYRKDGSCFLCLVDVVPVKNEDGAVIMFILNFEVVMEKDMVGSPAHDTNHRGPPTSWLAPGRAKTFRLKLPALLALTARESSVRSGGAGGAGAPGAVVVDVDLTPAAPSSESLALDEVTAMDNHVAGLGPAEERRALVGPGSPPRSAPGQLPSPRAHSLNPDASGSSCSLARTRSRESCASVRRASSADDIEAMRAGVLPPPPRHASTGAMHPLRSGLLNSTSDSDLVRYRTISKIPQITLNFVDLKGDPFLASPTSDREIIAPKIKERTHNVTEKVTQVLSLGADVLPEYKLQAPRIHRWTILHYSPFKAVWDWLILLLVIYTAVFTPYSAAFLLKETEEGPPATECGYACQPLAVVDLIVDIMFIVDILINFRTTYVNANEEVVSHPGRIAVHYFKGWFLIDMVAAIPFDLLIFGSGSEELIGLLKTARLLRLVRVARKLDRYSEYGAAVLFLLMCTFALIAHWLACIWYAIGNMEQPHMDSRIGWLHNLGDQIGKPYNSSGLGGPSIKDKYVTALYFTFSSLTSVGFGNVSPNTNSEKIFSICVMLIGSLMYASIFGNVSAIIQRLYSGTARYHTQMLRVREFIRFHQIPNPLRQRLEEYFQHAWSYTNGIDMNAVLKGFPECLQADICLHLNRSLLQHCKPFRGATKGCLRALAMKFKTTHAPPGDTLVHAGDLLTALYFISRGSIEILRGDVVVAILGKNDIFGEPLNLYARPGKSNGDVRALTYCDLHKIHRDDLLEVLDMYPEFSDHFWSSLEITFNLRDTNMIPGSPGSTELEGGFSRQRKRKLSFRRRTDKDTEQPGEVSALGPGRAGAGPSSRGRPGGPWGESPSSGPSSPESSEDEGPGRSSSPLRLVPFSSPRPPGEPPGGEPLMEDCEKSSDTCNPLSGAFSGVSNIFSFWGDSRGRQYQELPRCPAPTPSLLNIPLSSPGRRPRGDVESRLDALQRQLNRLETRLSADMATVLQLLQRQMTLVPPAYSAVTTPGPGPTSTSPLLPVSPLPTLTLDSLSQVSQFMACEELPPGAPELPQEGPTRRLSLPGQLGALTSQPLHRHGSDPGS
row,SMILES,"hERG current change (%, negative = inhibition) at 10uM [%]"
1,COc1ccc(C(=O)C2CCCN(Cc3c[nH]c4ccccc34)C2)c(OC)c1 (stereo not shown),-70.8
2,COc1ccc(CC(=O)Nc2c(C(=O)N3CCN(c4ncccn4)CC3)oc3ccccc23)cc1OC,-46.8
3,O=C(c1ccccc1)C1CN(c2ccccc2)CC1c1ccc(Cl)cc1 (stereo not shown),27.1
4,COc1ccc(Cn2c(=O)[nH]c3cc(OC)c(OC)cc3c2=O)cc1,7.17
5,COc1cccc(-c2nnc3sc(C4CCCCC4)nn23)c1,-45.2
6,CC(C)OCCCNC(=O)NC(=O)c1ccc(Cl)cc1,-6.21
7,Cc1cc(N(C)Cc2ccccc2)nc(-c2ccccc2)n1,-24.1
8,Cc1cccc(C(=O)Nc2ccccc2NC(=O)c2cccc(C)c2)c1,8.24
9,Cc1oc2ccc(Br)cc2c(=O)c1-c1nn[nH]n1,3.71
10,O=C(NC(=S)Nc1cc(S(=O)(=O)N2CCOCC2)ccc1N1CCOCC1)c1ccco1,-39.4
11,CC1(C)CC(NC(=O)COc2ccc3ccccc3c2)CC(C)(C)N1,-12.6
12,O=S(=O)(CCSc1ccc(C(F)(F)F)cn1)c1ccc(Cl)cc1,13
13,CCOC(=O)c1ccc(NC(=O)CCc2nnc3ccc(N4CCCC4)nn23)cc1,5.84
14,O=S(=O)(c1cccc(-c2nc3ccccc3s2)c1)N1CCOCC1,-7.39
15,N=C1C(c2ccccc2)=C(O)CN1Cc1ccco1,6.39
16,CCOC(=O)CSc1ccc2nnc(-c3cccnc3)n2n1,-31
17,Cc1cc(C)cc(NC(=S)NCC2CCN(C(C)c3ccccc3)C2)c1 (stereo not shown),-63.3
18,CCCCN(C)Cc1c(C)[nH]c2ccccc2c1=O,-2.26
19,COc1ccc(CNCCC(c2ccc(OC(C)C)cc2)C(C)C)cc1OC (stereo not shown),-74.5
20,CCOc1ccccc1N(CC(=O)NCCOC)C(=O)CCC(=O)Nc1ccccn1,19.6
21,O=C(Oc1ccc(/C=N/Nc2ccccc2)cc1)c1ccccc1,15.4
22,Br.COc1ccc(C2=Nn3c(C)nnc3SC2)cc1,0.091

row,SMILES,"hERG current change (%, negative = inhibition) at 10uM [%]"
1,CCOCCOC(=O)C1=C(C)NC(=O)NC1c1cc2c(cc1Br)OCO2 (stereo not shown),-30.5
2,CSc1ccc(Cl)c(C(=O)Nc2ccc(N3CCOCC3)cc2)c1,-1.67
3,N#Cc1c(-c2ccc(Cl)cc2)ccnc1N1CCOCC1,3.33
4,Cc1csc2ncnc(NCCc3ccccn3)c12,-22.4
5,Cc1ccc(Cl)cc1N1CCN(CCN)CC1,-0.374
6,CC1CCCCN1C(=O)C1CCN(S(=O)(=O)c2ccc(-n3cnnn3)cc2)CC1 (stereo not shown),-61.5
7,O=C(CNC(=S)N(Cc1ccccc1)Cc1ccccc1F)NCCc1ccccc1,3.73
8,O=C(Nc1cc(C(F)(F)F)ccc1N1CCOCC1)c1cn2ccccc2n1,-2.98
9,C/C(=N\NC(=O)Cc1ccccc1)c1cccnc1,15.3
10,COc1ccc(-c2cc(C(=O)N/N=C(\C)c3cccnc3)c3ccccc3n2)c(OC)c1,1.6
11,Cc1ccc(-c2nnc(SCC(=O)N/N=C/c3ccccc3C(=O)O)n2C2CCCCC2)cc1,11.1
12,COC(=O)c1[nH]c2cccc(C)c2c1NC(=O)CN1CCN(C(=O)c2ccco2)CC1,-16.9
13,CN(C(=O)COC(=O)c1cc(F)c(F)cc1Cl)c1ccccc1,0.987
14,C/C(=C/c1ccccc1)C(=O)N1CC(C)OC(C)C1 (stereo not shown),11.7
15,Cl.O=C(NCC(c1cccs1)N1CCOCC1)c1ccc(Cl)s1 (stereo not shown),-21.6
16,Cc1ccc(-c2csc3ncnc(N4CCN(C(=O)c5ccccc5)CC4)c23)cc1,-30.5
17,Cc1ccc(C(=O)N(C)CC(=O)Nc2cccc(C)c2C)o1,9.83
18,O=C(NCC(c1ccco1)N1CCCC1)c1cc2cc(Cl)ccc2o1 (stereo not shown),-67.7
19,CCOCCN1CCN(c2c(CC)c(C)nc3cc(-c4cc(OC)cc(OC)c4)nn23)CC1,-72.4
20,CCOC(=O)C1CCCN(Cc2cc(=O)oc3cc(C)ccc23)C1 (stereo not shown),-13.6
21,CC(=O)N(CN1C(=O)c2ccccc2C1=O)c1cccc(C)c1,4.43
22,CCOc1ccc(/C=N/NC(=O)c2ccc(Cn3cc(Br)cn3)o2)cc1,-56.4

row,SMILES,"hERG current change (%, negative = inhibition) at 10uM [%]"
1,O=C(CSCc1cccc(CSCC(=O)Nc2ccc3ccccc3c2)n1)Nc1ccc2ccccc2c1,9.54
2,COc1cc(C(=O)NCCOc2cc(C)cc(C)c2)c(Br)c(OC)c1OC,-18.4
3,CCOc1ccc(N2CC(C(=O)Nc3nnc(CC)s3)CC2=O)cc1 (stereo not shown),-53.6
4,Cc1nc2nc(C)c(CCC(=O)N3CCc4ccccc43)c(C)n2n1,-63.5
5,COc1cccc(N2CCN(C(=O)CCc3nnc4ccc(N5CCOCC5)nn34)CC2)c1,-7.05
6,O=C(CSc1nc2cc([N+](=O)[O-])ccc2n1-c1ccc(F)cc1)NC1CCS(=O)(=O)C1 (stereo not shown),-52.6
7,CCOc1ccc(S(=O)(=O)N2CCCC(C(=O)NCc3ccco3)C2)cc1 (stereo not shown),-4.45
8,COc1ccc(CCNc2ccc(C(CC(N)=O)NC(=O)Cc3ccc(Br)cc3)cc2[N+](=O)[O-])cc1 (stereo not shown),4.07
9,CN(C(=O)CSc1nc2cc([N+](=O)[O-])ccc2n1-c1ccc(F)cc1)C1CCS(=O)(=O)C1 (stereo not shown),2.56
10,O=C(O)c1ccc(NS(=O)(=O)c2ccc3c(c2)C(=O)c2ccccc2C3=O)cc1,18.5
11,CCOC(=O)N1CCN(C(=O)c2ccccc2CCc2ccccc2)CC1,-59.1
12,O=C(COc1ccccc1-c1ccccc1)N/N=C/c1cccnc1,-52.8
13,Cc1c(OC(=O)c2ccc([N+](=O)[O-])cc2)c2c(c[n+]1C)COC(C)(C)OC2.[I-],9.15
14,COc1ccc(Nc2cc(C)nc3ccc(OC)cc23)cc1,-52.3
15,O=C(/C=C/c1ccco1)Nc1ccc(CN2CCOCC2)cc1,-31.3
16,NC(=S)N/N=C1\CCOc2ccc(Cl)cc21,1.36
17,CCOC(=O)c1c(NC(=O)COC(=O)Cc2c[nH]c3ccccc23)sc(C(=O)N(C)C)c1C,-62.5
18,CC1Sc2ccc(C(=O)NCc3cccc(C(F)(F)F)c3)cc2NC1=O (stereo not shown),-4.86
19,Cc1cc(C)n(CC(=O)c2ccccc2)c(=O)c1C#N,10.9
20,COc1ccc(/C=N/Nc2nc(-c3ccc(Cl)cc3)cc(C(F)(F)F)n2)c(OC)c1,2.62
21,Cl.Fc1ccc(Nc2nc(NCc3ccco3)c3ccccc3n2)cc1,-37.2
22,CCOC(=O)c1cnc2c(CC)cccc2c1NCCN1CCOCC1,-44.4

row,SMILES,"hERG current change (%, negative = inhibition) at 10uM [%]"
1,C=CCN1C(=O)c2ccc(C(=O)N(C)CC(=O)Nc3c(C)cccc3C)cc2C1=O,15.4
2,O=C(NCC1CCCO1)c1onc(CSc2ccccc2)c1C(=O)O (stereo not shown),10.1
3,COc1ccc(-n2cc(CNCCN3CCOC3=O)c(-c3ccccc3Cl)n2)cc1,-18.5
4,CC(C)c1ccccc1OCCCCCN1CCOCC1,-13.5
5,CCCc1[nH]nc2c1C(c1ccsc1)C(C#N)=C(N)O2 (stereo not shown),-7.53
6,Cn1c(NC(=O)C[n+]2cc(-c3ccc(F)cc3)n3c2CCC3)cc(=O)n(C)c1=O.[Cl-],1.04
7,CCOC(=O)c1sc2nc(CN3CCN(c4cccc(C(F)(F)F)c4)CC3)[nH]c(=O)c2c1C,8.43
8,Cc1ccc(S(=O)(=O)N(CC(=O)NCCSCc2ccco2)c2ccc(F)cc2)cc1,-28.3
9,O=C1CN(C(=O)COc2ccc(F)cc2Cl)c2ccccc2N1,-19.5
10,COc1cccc(C2CC(=O)C3=C(C2)Nc2ccccc2N(C(=O)CCC(=O)O)C3c2ccc(F)cc2)c1 (stereo not shown),5.1
11,Clc1cccc(Cc2ccc(Cl)nn2)c1,-3.46
12,COCCn1c(SCC(=O)Nc2ccc(Cl)cn2)nnc1-c1ccncc1,-54.2
13,O=C(CN1CCC(C(O)(c2ccccc2)c2ccccc2)CC1)Nc1ccccc1,-42.1
14,c1csc(Cn2c(-c3cccs3)nc3ccccc32)c1,-68.6
15,CCC(=O)Nc1cccc(C(=O)/C=C/c2ccc(F)cc2)c1,-69.1
16,CCCCN1C[C@H](C)[C@@H](CC(=O)NCc2ccccc2)C1=O,-10.5
17,CN1CCN(C(=O)/C=C\c2ccc(Cl)cc2)CC1,-41
18,CCN(CC)S(=O)(=O)c1ccc2c(c1)nc(CCC(=O)Nc1ccc3c(c1)OCO3)n2CC,-0.447
19,Cc1ccc(SCC2=NN(c3nc(C)cc(C)n3)C(=O)C2)cc1,-16
